Screening results deposited in PubChem BioAssay by National Center for Advancing Translational Sciences (NCATS).
This is a sample that favours compounds with a hit; in the whole collection about 3.7% have one here.
ATXN2 expr inh: ATXN2 expression inhibition. HEK-293 ATXN2-luciferase reporter, luminescence, 24 h. 360,000 compounds, 0.72% hits. Potency, µM (top dose mostly 57 µM), for inactives: at the top dose activity change, negative = inhibition, actives largely listed as inhibitors; further: on the % scale 0 is the no-effect control and ±100 the full control effect; nearly all actives have a fitted effect of over 55% in size
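ATXN2-luciferase reporter cells (luciferase flanked by upstream and downstream ATXN2 gene portions) were treated 24 h at 37 °C with compounds at up to 57 uM. SteadyGlo luminescence gave expression; GF-AFC fluorescence gave viability.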
GLP1R ag: GLP-1 receptor (human) agonism; HEK293 GLP-1R CRE-luciferase, luminescence, 4-6 h; cells express a hypersensitive GLP-1R form; Potency, µM (doses to about 45.6 µM), for the others: at the top dose activation, actives largely listed as activators; 380,000 compounds, 0.007% hits; AID 624172; further: % of control where 0% means no effect
Target sequence (P43220 whole entry, looked up): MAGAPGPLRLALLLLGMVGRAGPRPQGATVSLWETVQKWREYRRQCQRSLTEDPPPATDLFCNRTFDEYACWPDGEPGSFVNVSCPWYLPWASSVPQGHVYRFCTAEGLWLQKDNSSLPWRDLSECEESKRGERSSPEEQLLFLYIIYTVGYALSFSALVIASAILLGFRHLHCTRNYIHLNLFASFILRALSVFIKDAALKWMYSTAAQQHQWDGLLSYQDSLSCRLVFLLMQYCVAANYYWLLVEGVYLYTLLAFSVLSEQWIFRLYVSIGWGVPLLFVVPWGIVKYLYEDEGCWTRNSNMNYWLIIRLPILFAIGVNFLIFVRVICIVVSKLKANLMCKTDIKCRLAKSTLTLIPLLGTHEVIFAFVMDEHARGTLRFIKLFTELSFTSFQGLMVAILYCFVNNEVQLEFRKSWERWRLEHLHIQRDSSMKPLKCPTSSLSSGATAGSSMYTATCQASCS
GLP-1R inv ag: GLP-1 receptor (human) inverse agonism; P43220; HEK293 GLP-1R CRE-luciferase, luminescence, 24 h; GLP-1R form is constitutively active; Potency, µM (titrated, usually from 38.3 µM), for inactives: at the highest dose activity change, negative = inhibition, usual class: inhibitors; 410,000 compounds, 1.6% hits; further: on the % scale 0 is the no-effect control and ±100 the full control effect; nearly all actives have a fitted effect of over 55% in size
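Constitutively active GLP-1R drives a cAMP-responsive luciferase in stably transfected HEK293 cells; test compounds are added after overnight (12 h) attachment and left 24 hr, and signal loss in luminescence marks inhibition.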
HepG2 viability: kills HepG2 cells in TGF-b inhibitor counter-screen | HepG2 CAGA-GFP viability, ATP luminescence, 18 h | Potency, µM (titrated, usually from 46.1 µM), inactives show at the highest dose activity change, negative = cytotoxicity, hits mostly cytotoxic | 410,000 compounds, 0.76% hits
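HepG2 CAGA-GFP cells (1000/well, DMEM with 1% FBS) received compound, then TGF-beta at 500 pg/mL final, and were incubated 18 hours at 37 degrees C. Viability was read by CellTiter-Glo luminescence. Media-only wells were set as complete cell-killing and DMSO as no toxicity.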
ATXN viability: cell viability loss in ATXN counter-screen | S2 cells (HEK-293 line with an ATXN2-luciferase reporter) viability, CellTiter-Fluor protease fluorescence, 24 h | Potency, µM (titrated, usually from 56.7 µM), usual class: cytotoxic | 400,000 compounds, 0.49% hits | AID 651635; further: nearly all actives have a fitted effect of over 40% in size
TGFb inhibitor: TGF-b pathway inhibition; HepG2 CAGA-GFP TGF-b/SMAD3 reporter, GFP fluorescence, 18 h; TGF-beta stimulated, 500 pg/mL final; Potency, µM (titrated, usually from 46.1 µM), inactives show top-dose activity, negative = inhibition, most hits filed as inhibitors; 410,000 compounds, 1.2% hits; further: on the % scale 0 is the no-effect control and ±100 the full control effect; nearly all actives have a fitted effect of over 65% in size
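TGF-beta reporter screen: HEPG2 CAGA-GFP, 1% FBS, 500 pg/mL TGF-beta final, 18 h; per-cell GFP summed per well; curves fitted and categorized by class.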
Numbers without * were called inactive; i = inactive; ? = inconclusive; . = no result shown; ! = a repeat was not active; [ ] = dose if it differs, or a comment. The call rests on the fitted dose curve; in most records, active means well fitted curve in the direction sought with a large enough effect; inconclusive means small, poorly fitted or top-dose-only effect, or another doubt; inactive means no such curve, though single readings can be large; an effect the other way counts as inactive or inconclusive. Potency means the concentration at half of the fitted maximal effect.

SMILES	ATXN2 expr inh	GLP1R ag	GLP-1R inv ag	HepG2 viability	ATXN viability	TGFb inhibitor
Cc1ccccc1C(=O)N(Cc1nc2ccccc2c(=O)[nH]1)C1CCCC1	-4.5%	8.4%	12.6µM*	-7.3%	i	-13.1%
CC1=CCC(C(C)(C)O)CC1 (stereo not given)	.	5.5%	.	.	.	.
CC(=O)c1cccc(NC(=O)CSc2nc3c(=O)n(C)c(=O)n(C)c3n2C)c1	.	.	14.2%	-0.9%	.	7.6%
CC(=O)/C(=C/c1ccccc1)C(=O)Nc1ccccc1C	.	-7.1%	?	-47.9%	?	12.6µM*
COc1cccc(C(=O)Nc2ccccc2-c2ccccc2)c1	-7.6%	1.8%	?	2.3%	i	12.4%
O=S(=O)(O)CCSSCCS(=O)(=O)O	6.5%	.	.	.	.	.
Cc1cc(C(=O)COC(=O)c2ccccc2O)c(C)n1CC1CCCO1 (stereo not given)	0.355µM*	-5.6%	?	-2.8%	i	-6.5%
CCOC(=O)[C@]12CCC=C1N(CCC1=CCCCC1)C(=O)[C@H](CC(=O)NCCc1ccccc1OC)C2	-5.9%	7.3%	-7.9%	.	i	.
CCN(CC)CCCNC(=O)CCC(=O)Nc1ccc2nc(N3CCC(C)CC3)cc(C)c2c1	.	11.2%	7.08µM*	-56.6%	i	?
Cc1ccc(Oc2ncccc2/C=N/OCc2ccc(Cl)c(Cl)c2)cc1	29.6%	-7.6%	10µM*	17.1%	i	7.1%
CCOC(=O)Cc1ccc(NC(=O)N2CCc3c(sc4c3CCCC4)C2c2ccc(F)cc2)cc1 (stereo not given)	-7.6%	.	3.98µM*	-16.7%	i	2.3%
Cc1ccccc1NC(=O)CSc1nnc(-c2ccccn2)o1	9.2%	-3.6%	1.1%	-73.2%	i	1.0%
CC1CCN(S(=O)(=O)c2cn(CC(=O)Nc3cccc(C(F)(F)F)c3)c(=O)c3ccccc23)CC1	-28.5%	-1.7%	?	-31.9%	?	12.6µM*
COC(=O)CC1(C(=O)OC)Oc2ccc(Br)cc2C(=O)N1c1cc(Cl)c(Cl)cc1Cl (stereo not given)	.	-5.2%	7.08µM*	-30.7%	?	?
CCCCN(CCCC)c1ccc(C=Nc2ccc(/C=C/c3ccnc4ccccc34)cc2)cc1C	.	.	.	-27.2%	.	-6.9%
CC(C)C[C@H]1CNC(=S)N1CC1CCCN1C[C@H](Cc1ccc(O)cc1)N1C[C@H](Cc2ccccc2)N(CC2CCCCCC2)C1=S (stereo not given in full)	-11.7%	16.5%	14.1%	-27.3%	i	?
Cc1ccc(C)c(Nc2cc(C)nc3ccccc23)c1	.	-6.5%	7.08µM*	-35.4%	?	?
CC(C)=CCCC1(C)C=Cc2c(c(C)cc3c2[nH]c2cc(O)ccc23)O1 (stereo not given)	?	3.7%	?	11.2µM*	28.2µM*	11.2µM*
Cc1c(Cl)cccc1NC(=S)N(Cc1cccnc1)Cc1ccccc1Cl	-13.0%	10.0%	11.2µM*	-0.9%	i	5.0%
O=C(N/N=C\c1ccccn1)c1ccccc1O	-54.1%	0.7%	?	3.16µM*	i	?
COCCN1C(=O)C(CC(=O)Nc2ccc(C(C)=O)cc2)SC1=Nc1ccccc1 (stereo not given)	-2.0%	12.9%	?	8.7%	i	-2.5%
CN(C)c1ccc(CN(Cc2ccco2)C(=O)c2ccc(C(C)(C)C)cc2)cc1	.	.	11.2µM*	-61.5%	.	.
CC(NC(=O)/C(C#N)=C/c1ccc(C(=O)O)cc1)c1ccccc1 (stereo not given)	-11.2%	-1.6%	-3.0%	0.6%	i	6.1%
Cc1cc(NC(=O)CCCn2c(C)c3cnn(-c4ccccc4)c(=O)c3c2C)ccc1Br	.	.	?	10.4%	.	7.08µM*
O=C(Nc1nc(-c2ccccc2)cs1)c1ccccc1F	97.8%	2.5%	-1.1%	-7.6%	i	2.2%
SMILES	ATXN2 expr inh	GLP1R ag	GLP-1R inv ag	HepG2 viability	ATXN viability	TGFb inhibitor
CN(C)c1ccc(/C=[N+]2\C(=O)CC(=O)NC2=O)cc1	.	.	.	0.8%	.	1.4%
COc1ccc(CN(C)CC(O)COC(c2ccc(OC)cc2)c2ccc(OC)cc2)cc1 (stereo not given)	-3.7%	21.5%	?	22.4µM*	i	?
CCOc1ccc(-c2cc3nc(C4CCN(C(=O)OC(C)(C)C)CC4)c(C(=O)Nc4ccc(C)c(F)c4)cn3n2)cc1	10.9%	.	6.1%	-69.9%	i	?
O=C(Nc1ccccc1Oc1ccccc1)c1cc([N+](=O)[O-])ccc1Cl	-22.5%	12.0%	4.47µM*	10.0%	i	1.2%
CCOC(=O)C(CC)Sc1ccc2nnc(-c3ccc(F)cc3)n2n1 (stereo not given)	.	.	.	-26.6%	.	-10.6%
Fc1ccc(Nc2nc(NCc3ccco3)c3ccccc3n2)cc1	.	2.0%	3.55µM*	17.8µM*	11.2µM*	?
CO/N=C(\C(=O)N[C@@H]1C(=O)N2C(C(=O)OCOC(=O)C(C)(C)C)=C(C)CS[C@H]12)c1csc(N)n1	.	-5.0%	.	.	.	.
Cc1cc(Nc2cccc(C(F)(F)F)c2)nc2ccc(NC(=O)c3ccc(N(C)C)cc3)cc12	.	.	?	-4.8%	.	12.5%
Cc1nc2c([nH]1)CCN(C(=O)c1ccc(NC(=O)c3ccccc3-c3ccccc3)cc1)c1ccccc1-2	-1.5%	.	.	.	.	.
Cc1cccc(/C=C/c2onc(C)c2S(=O)(=O)N2CCC(C(=O)N3CCC(C)CC3)CC2)c1	-17.0%	1.4%	2.82µM*!	3.4%	i	?
CC=C(C)C(=O)O[C@H]1C(C)=C[C@]23C(=O)[C@@H](C=C(CO)[C@@H](O)[C@]12O)[C@H]1[C@@H](C[C@H]3C)C1(C)C	-14.6%	.	.	.	.	.
COc1ccc(CN([C@H](CO)CC(C)C)S(=O)(=O)N(Cc2ccccc2)[C@H](CO)CC(C)C)cc1	?	-9.6%	4.47µM*	11.2µM*!	.	?
COc1ccc(-c2ccc([C@H]3[C@H]4C=CC[C@@H](C)[C@@H]4C(=O)N3Cc3ccccc3)c(F)c2)cc1C	-14.1%	2.7%	4.47µM*	-8.2%	i	-5.1%
COc1cc2c(cc1OC)n(CC(=O)c1ccc(F)cc1)c(=O)n1nc(CCn3nc(C)cc3C)nc21	.	.	1.3%	-25.0%	.	-34.6%
COC(=O)CCn1nnc(-c2ccc(C(C)C)cc2)n1	0.501µM*	0.1%	-13.6%	2.4%	i	-2.6%
O=C(c1ccc(CS(=O)c2ccccc2Cl)o1)N1CCN(c2ccccc2F)CC1 (stereo not given)	.	.	?	-46.3%	.	?
Cc1cccc(/C=c2\s/c(=C\C(=O)C(C)(C)C)[nH]c2=O)c1	4.2%	1.3%	8.91µM*	-34.4%	?	?
Cn1nc(C(F)(F)F)c(C(=O)Nc2ccc(F)cc2F)c1Sc1cccc(C(F)(F)F)c1	-9.8%	-13.6%	0.0%	-0.9%	i	?
Cc1ccc(Cc2c(C)nc3c(-c4ccccc4)c(C)[nH]n3c2=O)cc1	15.8µM*	-2.2%	?	-34.9%	?	?
